Experimental findings from PubChem BioAssay are described below.

The test system of assay [1] is XIP peptide (Xip251-270) binding. Kind of assay: XIP fragment 251-270 binding compounds – biochemical, small-molecule microarray, fluorescence 635/667 nm, 0.1 µg/mL protein, primary screen (AID 1182). Conditions: fluorescent protein binding, 635 nm, higher = more signal, called active from +8 up or from −8 down.
Assay [2] concerns XIP peptide (Xip251-270). Kind of assay: compounds binding XIP fragment 251-270 – biochemical, small-molecule microarray, fluorescence 635/667 nm, 0.5 µg/mL protein, primary screen (AID 1183). The conditions noted are these: fluorescence 635 nm, higher = more signal.
The nature of assay [3]: blood-stage malaria parasite viability loss – strain 3D7, DAPI fluorescence, 100 nL, primary screen (AID 1184).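 Further: parasites grown inside human red blood cells in medium with human serum.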 Conditions: P. falciparum 3D7 growth, 3 d, higher = more signal.
The target of assay [4] is Homeobox protein Hox-A13 (Mus musculus) (UniProt Q62424). Kind of assay: disruptors of Hoxa13 oligonucleotide interaction – biochemical, fluorescence polarization, labeled oligonucleotide, primary screen (AID 1185). Conditions: Hoxa13:DNA binding, 15 min, higher = more signal, called active from +8 up or from −8 down. On the technique in general: In fluorescence polarisation assays a small probe gives low polarisation when free and higher when bound to something large.
Homeobox protein Hox-A13 (Mus musculus), sequence (Q62424 whole entry, looked up): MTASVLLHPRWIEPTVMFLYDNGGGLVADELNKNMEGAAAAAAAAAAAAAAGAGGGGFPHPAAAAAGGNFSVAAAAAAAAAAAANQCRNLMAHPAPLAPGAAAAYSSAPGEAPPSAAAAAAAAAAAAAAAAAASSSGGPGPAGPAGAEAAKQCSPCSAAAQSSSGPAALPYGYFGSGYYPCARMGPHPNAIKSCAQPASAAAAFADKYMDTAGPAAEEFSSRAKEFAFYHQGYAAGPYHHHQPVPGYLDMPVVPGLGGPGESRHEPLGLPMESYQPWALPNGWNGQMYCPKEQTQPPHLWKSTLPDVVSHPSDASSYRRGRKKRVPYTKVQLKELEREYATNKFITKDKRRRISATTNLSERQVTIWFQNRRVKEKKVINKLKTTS

A short description of assay [5]: blockers of DNA damage checkpoint Chk1 activation – imaging, HeLa, hydroxyurea, phospho-Chk1 antibody, percent positive cells, primary screen (AID 1186). The conditions noted are these: hydroxyurea-induced phospho-Chk1 immunofluorescence imaging, higher = more signal.
Assay [6] is described as follows: blockers of DNA damage checkpoint Chk1 activation – imaging, HeLa, hydroxyurea, phospho-Chk1 nuclear intensity, primary screen (AID 1187). Conditions: hydroxyurea-induced phospho-Chk1 immunofluorescence imaging, higher = more signal.

The source made the active and inactive calls. Unless noted, how the calls were made is not given here.

With `NC(=O)NCC#Cc1ccc2c(c1)[C@]1(C(=O)N2)[C@H](c2ccc(O)cc2)N2[C@H](c3ccccc3)[C@H](c3ccccc3)OC(=O)[C@H]2[C@@H]1C(=O)O`, the composite z-score was -0.211 (inactive) in assay [1] and 0.157 in assay [2]. Also, the z-score was 0.431 in assay [3], -5.27 (inactive) in assay [4], 0.123 (inactive) in assay [5] and 0.094 (inactive) in assay [6].
On to `C=C(CC1([C@@H](NP(=O)(c2ccccc2)c2ccccc2)[C@H]2C[C@@H]2CCCC)CC1)c1ccccc1`, for which the composite z-score in assay [1] was -0.0402 (inactive); in assay [2] it was 0.143. The z-score in assay [3] was -0.548; in assay [4] it was -2.33 (inactive); in assay [5], 0.779 (inactive); in assay [6] it was 1.12 (inactive).
Consider `[N-]=[N+]=Nc1ccccc1[C@H]1OC(c2ccc(OCCCO)cc2)=N[C@@]1(CCS(=O)(=O)c1ccccc1)C(N)=O`, for which the figures for the composite z-score in assay [1] and in assay [2] were 1.21 (inactive) and 0.941, respectively. Further, the z-score in assay [3] was -1.42; in assay [4], -4.72 (inactive); in assay [5] it was -0.23 (inactive); in assay [6], 0.052 (inactive).
`COc1cc(Br)cc(C(O)C2C=CC3C(=O)N(C)C(=O)C3N2N2CCCCC2)c1OC` (configuration not stated): the composite z-score in assay [1] was -0.0992 (inactive); in assay [2] it was 0.823. The z-score in assay [3] was -0.11; in assay [4], -2.65 (inactive); in assay [5], 0.293 (inactive); in assay [6] it was 0.0293 (inactive).
As for `O=C1O[C@H](c2ccccc2)[C@H](c2ccccc2)N2[C@H]1[C@@H](C(=O)N1CCCCCCC1)[C@]1(C(=O)Nc3ccc(C#CC4=CCCCC4)cc31)[C@H]2c1ccc(OCCO)cc1`, the composite z-score is 2.27 (inactive) in assay [1] and 0.77 in assay [2]. The z-score in assay [3] was -2.33; in assay [4], -15.4 (active); in assay [5], 0.606 (inactive); in assay [6] it was 1.04 (inactive).
`COc1ccccc1CN1C(=O)c2ccccc2[C@@H](C(=O)NC2CC2)[C@@H]1c1ccc(CO)cc1`: the composite z-score is 0.98 (inactive) in assay [1] and 0.835 in assay [2]. In addition, the z-score in assay [3] was -1.79; in assay [4], -2.46 (inactive); in assay [5], 0.0151 (inactive); in assay [6] it was 0.351 (inactive).
In the case of `CCC(CC)C(O)C1C=CC2C(=O)NC(=O)C2N1Nc1ccc(Cl)cc1Cl` (configuration not stated), the results for the composite z-score in assay [1] and in assay [2] were 0.625 (inactive) and 0.587, respectively. Also, the z-score in assay [3] was -0.225; in assay [4], -4.8 (inactive); in assay [5] it was 0.724 (inactive); in assay [6] it was 0.786 (inactive).
For `C[C@@]1([C@@H](NC(=O)c2ccc(-c3ccccc3)cc2)c2ccc(Cl)cc2)C[C@H]1C1CCCCC1`, the results for the composite z-score in assay [1] and in assay [2] were -0.223 (inactive) and 0.492, respectively. In addition, the z-score in assay [3] was -0.311; in assay [4], -2.06 (inactive); in assay [5] it was -0.273 (inactive); in assay [6] it was 0.861 (inactive).
For the compound `COC(=O)C(CC#Cc1ccc2c(c1)[C@]1(C(=O)N2)[C@H](c2ccc(OCCO)cc2)N2[C@H](c3ccccc3)[C@H](c3ccccc3)OC(=O)[C@H]2[C@@H]1C(=O)N1CCc2cc(OC)c(OC)cc2C1)C(=O)OC`, the values for the composite z-score in assay [1] and in assay [2] were 0.0734 (inactive) and 0.78, respectively. In addition, the z-score in assay [3] was -2; in assay [4], -1.29 (inactive); in assay [5], 0.192 (inactive); in assay [6], 0.492 (inactive).
As for `COC(=O)[C@@]1(Cc2ccc(OC)cc2)[C@H]2c3cc(C(=O)N(C)C)n(Cc4ccccn4)c3C[C@H]2CN1C(=O)c1ccccc1`, the composite z-score was 0.544 (inactive) in assay [1] and -0.765 in assay [2]. For the same compound, the z-score is -1.54 in assay [3], -5.52 (inactive) in assay [4], -0.276 (inactive) in assay [5] and -0.406 (inactive) in assay [6].
In the case of `O=C(NCCO)C1=C[C@H](Oc2ccccc2I)[C@@H](O)[C@H](N(Cc2ccco2)C(=O)Cc2ccccc2)C1`, the composite z-score is 0.143 (inactive) in assay [1] and -1.13 in assay [2]. For the same compound, the z-score in assay [3] is -1.32; in assay [4] it was -2.48 (inactive); in assay [5], 0.0831 (inactive); in assay [6], 0.304 (inactive).
For the compound `O=C1C2C=CC(C(O)c3cc(C(F)(F)F)cc(C(F)(F)F)c3)N(n3cnnc3)C2C(=O)N1Cc1ccccc1` (configuration not stated), the composite z-score was -0.0242 (inactive) in assay [1] and 0.662 in assay [2]. Moreover, the z-score is -1.06 in assay [3], -2.95 (inactive) in assay [4], 0.506 (inactive) in assay [5] and 0.135 (inactive) in assay [6].
Regarding `CCCC=C(CCC)[C@@H](NC(=O)c1cccs1)c1ccc(C(F)(F)F)cc1`, the figures for the composite z-score in assay [1] and in assay [2] were 0.0798 (inactive) and 0.477, respectively. Besides, the z-score in assay [3] was -1.65; in assay [4], -2.14 (inactive); in assay [5], 0.247 (inactive); in assay [6], 0.201 (inactive).
Turning to `CCCCCN1CC=CC23O[C@@H]4/C=C\CCC(C)OC(=O)C4[C@H]2C(=O)N(C(C)CO)[C@@H]3C1=O` (some centres not stated), the composite z-score in assay [1] is 0.176 (inactive); in assay [2], 0.0664. The z-score in assay [3] is -0.107; in assay [4], -4.77 (inactive); in assay [5], -0.808 (inactive); in assay [6] it was -0.732 (inactive).
As for `COc1cc2c(cc1OC)CN(C(=O)[C@@H]1[C@H]3C(=O)O[C@H](c4ccccc4)[C@H](c4ccccc4)N3[C@H](c3ccc(O)cc3)[C@@]13C(=O)Nc1ccccc13)CC2`, the composite z-score in assay [1] is 0.0997 (inactive); in assay [2], 0.686. The z-score in assay [3] was -1.42; in assay [4] it was -2.32 (inactive); in assay [5], -0.478 (inactive); in assay [6] it was -0.728 (inactive).
For the compound `O=C1C[C@@](C(=O)NCC(F)(F)F)(c2ccc([N+](=O)[O-])cc2)[C@@H](c2ccc(CO)cc2I)N1C1CCCCC1`, the composite z-score in assay [1] was 0.469 (inactive); in assay [2], 0.778. Further, the z-score is -1.26 in assay [3], -4.99 (inactive) in assay [4], -0.171 (inactive) in assay [5] and 0.187 (inactive) in assay [6].
Regarding `CCCC[C@H]1OB(O)C[C@H]2C1=C(COC)C[C@H]1C(=O)N(C)C(=O)[C@H]12`, the composite z-score in assay [1] was -0.267 (inactive); in assay [2] it was -0.0711. The z-score in assay [3] was 1.5; in assay [4] it was -9 (active); in assay [5], 0.534 (inactive); in assay [6], 0.312 (inactive).
